# From PubChem BioAssay
# TRHR PAM – TRH receptor (human) allosteric enhancement; enhancement, % at 2 µM; TRHR cells, fluo-8 calcium fluorescence, EC20 TRH enhancement; 360,000 tested, 0.66% active; in the data active = enhancement above about 30%; note: 0% is about no effect
#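 Enhancer read-out: after compound pinning and an initial kinetic agonist-mode read, an EC20 of TRH (10 nM final) was injected and fluo-8 calcium signal (Ex 480/Em 530) followed at 1 s/cycle for 100 cycles in TRHR-expressing cells.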
# KCNH2 WT inh – blocks the wildtype human KCNH2 potassium channel; 340,000 tested, 0.37% active; Q12809; activity change, % at 1.84 µM; U2OS, BacMam KCNH2, thallium flux FluxOr; hits give low values;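 active = maximum activity change below -70%; inconclusive = maximum activity change between -70% and -50%; inactive = maximum activity change above -50%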; note: % is set by controls: 0 for no effect and ±100 for the full control effect
#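 U2OS cells transduced with wild-type KCNH2 virus are loaded with FluxOr dye for 45 min, and thallium flux is measured in kinetic reads before and after stimulation buffer. Rate constants are normalized to DMSO controls.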
# TRHR agonist – agonists of human TRH receptor; P34981; TRHR cells, calcium flux fluo-8, FDSS agonist mode; activation, % at 2 µM; 360,000 tested, 0.18% active; AID 493084; in the data active = activation above about 30%; note: 0% is about no effect
#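 TRHR-expressing cells loaded with fluo-8 calcium dye; 23 nL library compound pin-transferred, kinetic FDSS fluorescence (Ex 480/Em 530) recorded about 180 s for agonist-induced calcium release, before a 10 nM TRH EC20 addition for potentiator mode.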
# KCNH2 3.1 inh – inhibitors of human KCNH2 3.1 potassium channel isoform. U2OS KCNH2 3.1, thallium flux FluxOr; hits give low values. activity change, % (tested at about 1.8 µM). 340,000 tested, 0.95% active. AID 720553;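 active = maximum activity change below -70%; inconclusive = maximum activity change from -70% to -50%; inactive = maximum activity change above -50%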;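 note: thallium influx rate constant from kinetic fluorescence after stimulation buffer; % is set by controls: 0 for no effect and ±100 for the full control effect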
#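 Thallium flux read-out: FluxOr dye with Red40 quencher in HBSS/HEPES, 45 min at RT. Rate constants from kinetic reads were normalized to positive and negative DMSO controls. Cells: U2OS virally expressing the 3.1 isoform.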
# TRPML1 inh – inhibitors of human TRPML1 channel; activity change, negative = inhibition, % (test concentration not listed); TRPML1-inducible cells, Ca2+ dye fluorescence, FDSS; hits give low values; inhibition of EC80 agonist-evoked calcium signal; 390,000 tested, 0.02% active; AID 624415; Q9GZU1; in the data active = activity change below about -50%; inconclusive = between about -30% and that limit;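 note: stimulus is agonist 54-4 at its EC80 concentration; % is set by controls: 0 for no effect and ±100 for the full control effect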
# Target sequence (Q9GZU1 whole entry, looked up): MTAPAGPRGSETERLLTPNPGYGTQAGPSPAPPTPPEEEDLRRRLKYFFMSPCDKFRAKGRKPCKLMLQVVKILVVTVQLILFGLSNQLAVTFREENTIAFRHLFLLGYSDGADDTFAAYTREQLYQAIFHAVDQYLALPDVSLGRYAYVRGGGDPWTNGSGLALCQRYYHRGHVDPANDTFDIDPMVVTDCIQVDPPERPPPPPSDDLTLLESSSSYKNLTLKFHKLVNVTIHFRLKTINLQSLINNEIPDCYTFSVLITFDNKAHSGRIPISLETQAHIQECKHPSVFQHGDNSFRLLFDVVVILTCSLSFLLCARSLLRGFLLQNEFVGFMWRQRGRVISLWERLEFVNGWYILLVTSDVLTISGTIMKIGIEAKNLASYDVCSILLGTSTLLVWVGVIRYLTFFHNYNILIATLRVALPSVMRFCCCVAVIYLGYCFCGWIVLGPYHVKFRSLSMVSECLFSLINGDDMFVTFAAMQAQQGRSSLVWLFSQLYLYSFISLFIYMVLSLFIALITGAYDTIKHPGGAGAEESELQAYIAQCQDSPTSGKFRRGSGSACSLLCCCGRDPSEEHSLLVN
#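 TRPML1-DL cells, Tet-induced overnight (~16 h, 37 °C) at 1,500 cells/well, were loaded with Ca8 no-wash dye plus quencher for 45-90 min at room temperature. Compounds were pinned during FDSS kinetic reading; agonist 54-4 at EC80 (4 uM final) then added.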
# TRPML1 agonist – human mucolipin-1 channel agonism; AID 624414; activation, % (concentration not given with the values); Q9GZU1; TRPML1-expressing cells, Ca2+ dye fluorescence, FDSS; 410,000 tested, 0.12% active; in the data active = activation above about 50%; inconclusive = mostly about 30% to 49%; note: 0% is about no effect
#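 Calcium fluorescence on an FDSS kinetic reader gave the read-out. Tet-induced TRPML1-DL cells were plated overnight, dye-loaded (Ca8 with quencher, 45-90 min, room temperature, dark), then read 110 s after compound addition, and again 110 s after 4uM final 54-4 (EC80).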
# An asterisk follows results filed as active; ? = inconclusive; . = no result shown. The list is not random: actives were taken first. Their share in the collection is about 1.7%.
SMILES,TRHR PAM,KCNH2 WT inh,TRHR agonist,KCNH2 3.1 inh,TRPML1 inh,TRPML1 agonist
O=C(c1cc(-c2ccc(Br)cc2)nc2ccccc12)N1CCN(c2ccccc2O)CC1,0.8,-5.3,-1.4,-74.3*,15.4,1.7
CC1(C)Cc2c(cnn2-c2cccc(F)c2)C(NC(=O)c2csnn2)C1 (centres undefined),-4.6,-74.0*,-0.9,?,-9.2,0.6
CCN(CC)CC(=O)N1c2ccccc2Sc2ccccc21,1.5,2.3,0.5,17.8,22.6,1.2
O=C1c2cccc3c([N+](=O)[O-])ccc(c23)C(=O)N1O,-2.8,-197.1*,0.5,-30.2,0.4,-0.2
Cn1c(N)c(C(=O)CCl)c(=O)n(Cc2ccccc2)c1=O,-0.6,-3.6,0.3,-115.9*,-5.7,-0.6
NC(=O)CC(c1ccccc1)c1ccc2c(c1)OCO2 (centres undefined),33.1*,-0.7,0.0,5.3,14.1,-1.1
CCOC(=O)C1(CCOc2ccccc2)CCN(CCCn2cccn2)CC1,-2.4,-37.7,0.6,-87.9*,-12.3,-0.1
CC(C)(CC1(C)NC(=O)NC1=O)OCc1ccccc1 (centres undefined),.,21.0,.,-4.7,-16.6,-0.2
CC(C)CC(=O)c1c[nH]c(C(=O)N2CCN(Cc3ccccc3)CC2)c1,-4.1,-13.7,-0.3,11.9,4.0,-0.2
CC(C)(C)c1ccc(C(=O)NC2=NC(c3cccc(F)c3)CC(=O)N2)cc1 (centres undefined),9.1,.,0.1,.,-4.9,1.3
CCOC(=O)c1[nH]cnc1C(=O)Nc1ccc(Cl)cc1,4.8,2.8,0.4,-0.5,14.2,3.0
Cc1cc(C)c(N)c(C(=O)O)c1,37.7*,2.8,1.1,13.4,5.8,0.0
O=C(CN1CCOCC1)Nc1ccc(OCc2ccccc2)cc1,-0.7,5.2,0.6,-17.8,-3.7,0.2
COc1cc(OC)c(/C=N/NC(=O)c2ccncc2)c(OC)c1,1.9,-0.5,0.1,-7.5,-16.0,0.0
COc1ccc(/C=N/NC(=O)c2ccccc2)cc1CN1CCN(c2ccc(F)cc2)CC1,-0.2,-107.7*,-0.3,-107.4*,-5.1,-1.3
O=C(Nc1ccc(Cl)c(C(F)(F)F)c1)c1nc2ccccc2nc1N1CCCCC1,-0.4,.,1.3,.,-16.3,15.6
CCCCCCN1C=CC=C/C1=C/C=C(C#N)C#N,-6.3,-123.0*,24.6,-31.1,18.7,12.8
Cc1cc(N/N=C/c2ccccc2Br)nc2ccccc12,-2.4,-20.7,0.2,-82.4*,44.4,6.6
CCOC(=O)c1[nH]c2ccc(F)cc2c1NC(=O)CN1CCN(C/C=C/c2ccccc2)CC1,4.0,-89.8*,0.3,?,-5.2,-0.4
COc1ccc2oc(C(=O)OCC(=O)Nc3ccc(OC)c(S(N)(=O)=O)c3)c(C)c2c1,12.1,-4.9,-0.1,7.4,3.7,0.7
COc1cc(C2CC(=O)Oc3c2c(=O)[nH]c2ccccc32)cc(OC)c1OC (centres undefined),30.6*,.,-0.3,.,-2.0,1.7
CCOc1ccc(C(=O)Nc2cccc(-c3nc4cc(Cl)cc(Cl)c4o3)c2)cc1,34.9*,.,-0.5,.,8.1,-0.5
CCCN1CCC(N2CCN(c3cccc(C(F)(F)F)c3)CC2)CC1,2.9,-15.9,3.0,-97.5*,-22.9,0.2
CC[N+]1(CC(=O)c2ccc(Br)cc2)CCCCC1,.,.,.,.,.,0.0
Cc1ccccc1OCC(=O)NCCCNC(=O)c1cccnc1,2.2,5.0,1.3,-10.4,-15.2,0.9
Cc1c(C(=O)N2CCN(c3ccccc3)CC2)sc2ncnc(N3CCN(c4ccccn4)CC3)c12,-9.3,1.9,-0.1,-12.4,12.6,0.0
COc1ccc(OC)c(CCNC(=O)c2cccc(NC3=NC4CS(=O)(=O)CC4S3)c2)c1 (centres undefined),-0.6,0.9,0.3,-22.0,11.7,-0.3
Cc1[nH]n(-c2cccc3ccccc23)c(=O)c1/C=N/NC(=O)c1cccc([N+](=O)[O-])c1,3.9,-10.7,-0.1,7.7,-6.5,-0.2
